Composite z-score data for 30 compounds are collected here from PubChem BioAssay.

Molecules are shown by their SMILES.

Epidermal growth factor receptor (Homo sapiens), sequence (P00533 whole entry, looked up): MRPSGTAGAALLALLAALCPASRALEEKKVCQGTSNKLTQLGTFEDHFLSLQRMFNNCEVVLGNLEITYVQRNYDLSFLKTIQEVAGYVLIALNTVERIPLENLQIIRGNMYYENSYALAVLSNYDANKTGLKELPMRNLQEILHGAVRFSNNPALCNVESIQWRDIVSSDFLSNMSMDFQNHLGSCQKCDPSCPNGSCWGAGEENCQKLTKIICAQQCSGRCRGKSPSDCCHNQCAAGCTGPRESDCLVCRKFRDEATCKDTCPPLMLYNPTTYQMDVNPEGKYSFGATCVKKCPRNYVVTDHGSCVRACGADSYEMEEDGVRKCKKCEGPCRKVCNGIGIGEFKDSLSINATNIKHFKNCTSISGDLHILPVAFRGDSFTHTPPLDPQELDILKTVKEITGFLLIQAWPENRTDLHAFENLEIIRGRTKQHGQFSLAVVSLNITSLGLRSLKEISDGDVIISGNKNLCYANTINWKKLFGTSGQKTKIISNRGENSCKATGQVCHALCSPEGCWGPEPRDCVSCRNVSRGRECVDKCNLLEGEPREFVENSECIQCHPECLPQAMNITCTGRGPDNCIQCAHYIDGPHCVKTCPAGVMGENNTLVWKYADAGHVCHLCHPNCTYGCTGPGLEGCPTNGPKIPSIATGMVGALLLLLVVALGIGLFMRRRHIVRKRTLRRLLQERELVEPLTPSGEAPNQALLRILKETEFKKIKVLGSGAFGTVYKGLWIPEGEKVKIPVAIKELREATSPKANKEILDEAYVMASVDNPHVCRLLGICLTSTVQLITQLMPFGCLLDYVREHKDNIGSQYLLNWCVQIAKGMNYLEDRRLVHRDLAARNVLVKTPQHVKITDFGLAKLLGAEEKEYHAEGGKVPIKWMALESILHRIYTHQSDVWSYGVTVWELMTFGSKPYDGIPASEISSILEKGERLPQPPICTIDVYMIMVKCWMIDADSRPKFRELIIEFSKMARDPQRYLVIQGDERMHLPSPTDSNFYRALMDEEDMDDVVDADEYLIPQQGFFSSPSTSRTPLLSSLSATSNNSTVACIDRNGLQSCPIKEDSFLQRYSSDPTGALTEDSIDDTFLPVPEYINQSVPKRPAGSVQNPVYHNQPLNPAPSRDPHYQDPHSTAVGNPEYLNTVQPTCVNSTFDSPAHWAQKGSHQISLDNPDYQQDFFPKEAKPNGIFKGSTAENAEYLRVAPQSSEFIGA

One experiment has as its system glycogen synthase kinase-3 (GSK3A per assay name; protocol says GSK3B). The experiment can be described thus: GSK3 binders on small-molecule microarrays, primary screen, biochemical, small-molecule microarray, 635 nm fluorescence, GSK3A (AID 1103). Note: the record names both GSK3A and GSK3B. Conditions: small-molecule microarray binding, fluorescence 635 nm; higher = more signal.
`CC(C)CON=C1C[C@@H](O)[C@@H](O)[C@@H]2[C@@H]3C(=O)N(Cc4ccc5c(c4)OCO5)C(=O)[C@@H]3CC[C@H]12` had a composite z-score of 0.589.
On the same count and under the same terms, in the case of `CCN1C(=O)[C@H]2[C@H]3[C@H](O)[C@H](O)CC(=NOCC(C)C)[C@@H]3CC[C@H]2C1=O` it was 1.24.
The same measure, in the same setting: as for `CC(C)=NO[C@H](C)c1cn([C@H](CO)Cc2ccccc2)nn1`, the figure is -0.122.
The same measure, in the same setting: in the case of `CCCNC(=O)OC[C@H]1O[C@H](c2ccccc2)C=C[C@@H]1Oc1ccc(OC)cc1` it was -0.0811; in that of `C[C@@H]1CC[C@H]2C(=O)O[C@@H](Cc3ccccc3)CN2[C@H]1c1ccc(Br)cc1`, 0.177.
As to `COc1ccc(O[C@H]2C=C[C@@H](c3ccccc3)O[C@@H]2CON=C(C)CCC(=O)OC[C@H]2O[C@H](c3ccccc3)C=C[C@@H]2Oc2ccc(OC)cc2)cc1`, the composite z-score is -1.59.
The same measure, in the same setting: as for `O=C1[C@H]2[C@H]3[C@H](O)[C@H](O)CC(=NOCc4ccccc4)[C@@H]3CC[C@H]2C(=O)N1Cc1ccc2c(c1)OCO2`, the figure is -0.0163; as for `COC(=O)CC=C[C@@H](C)[C@@H](C=NO[C@@H]1O[C@H](COC(C)=O)[C@@H](OC(C)=O)[C@H](OC(C)=O)[C@H]1OC(C)=O)OC`, -0.757; as for `COc1cccc([C@H]2Oc3ccc(OC)cc3C(=NOC[C@@H](O)[C@H]3O[C@@H]4OC(C)(C)O[C@@H]4[C@H]3O)[C@@H]2O)c1`, 0.315.
Same read-out and setting: as for `O=C1C[C@@H](O)[C@@H](O)[C@@H]2[C@@H]3C(=O)N(Cc4ccccc4)C(=O)[C@@H]3CC[C@@H]12`, the figure is 0.863; as for `CO[C@H]1COC(=O)CC=C[C@@H](C)[C@H](OC)COC(=O)CCC[C@@H]1C`, 0.274; as for `CCN1C(=O)[C@H]2[C@H]3[C@H](O)[C@H](O)CC(=NNC(=O)OCc4ccc(OC)cc4)[C@@H]3CC[C@H]2C1=O`, 0.269.

A further experiment addresses Epidermal growth factor receptor (Homo sapiens) (UniProt P00533). As to the kind of experiment: EGFR binders on small-molecule microarrays, primary screen, biochemical, small-molecule microarray, 635 nm fluorescence (AID 1104).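 Note: score merges 667 nm emission intensity with spot signal to noise over triplicate slides.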 As to conditions: EGFR binding, higher = more signal.
Turning to `O=C1CCCC(C2=CCCCC2=O)C1` (stereo not given), the composite z-score was 0.612.
Same read-out and setting: as for `Cn1c(=O)n2n(c1=O)[C@H]1[C@H](O)[C@@H]3O[C@@H]3C(=NOCc3ccccc3)[C@H]1CC2`, the figure is -0.0492; as for `CO[C@H](C1CCCCC1)[C@H](C)C=CCC(=O)OCCCc1ccccc1`, 0.471.
The same measure, in the same setting: in the case of `COC(=O)[C@H](C)NC(=O)CCC1CC(OC(=O)NCc2ccc3c(c2)OCO3)CC2(CCCC(COC(=O)NCC(c3ccccc3)c3ccccc3)O2)O1` (stereo not given in full) it was 0.651; in that of `O=c1n(-c2ccccc2)c(=O)n2n1CC[C@@H]1C(=NOCc3ccccc3)[C@H]3O[C@H]3[C@@H](O)[C@@H]12`, -0.0683; in that of `COC(=O)[C@H]1[C@@H](O)[C@@]2(O)c3ccccc3O[C@@]2(c2ccccc2)[C@@H]1c1ccccc1`, 0.396.
Compound `COC(=O)CC=C[C@@H](C)[C@@H](C=NOC(C)CN1CCCc2nc(C)c(C)cc21)OC` (stereo not given in full) displayed a composite z-score of 0.538.
Same read-out and setting: in the case of `COC(=O)[C@H](C)NC(=O)CCC1CC(OC(=O)NCCc2ccc(F)cc2)CC2(CCCC(COC(=O)NCc3cccc(C(F)(F)F)c3)O2)O1` (stereo not given in full) it was 0.873.
Same read-out and setting: in the case of `Cc1ccc(S(=O)(=O)N[C@H]2COC(=O)CC=C[C@H](C)[C@@H](NS(=O)(=O)c3ccc(C)cc3)COC(=O)CC=C[C@@H]2C)cc1` it was 0.364; in that of `CON=C1[C@H]2CCn3c(=O)n(-c4ccccc4)c(=O)n3[C@H]2[C@H](O)[C@@H]2O[C@H]12`, 0.599.
Same read-out and setting: in the case of `C#CCCCON=C1C[C@@H](O)[C@@H](O)[C@@H]2[C@@H]3C(=O)N(C(C)(C)C)C(=O)[C@@H]3CC[C@@H]12` it was -0.306; in that of `CO[C@H]1COC(=O)CC=C[C@@H](C)[C@H](NS(=O)(=O)c2ccc(C)cc2)COC(=O)CCC[C@@H]1C`, 0.484.
For the compound `COc1ccc(COC(=O)NN=C2C[C@@H](O)[C@@H](O)[C@@H]3[C@@H]4C(=O)N(c5ccc(F)cc5F)C(=O)[C@@H]4CC[C@H]23)cc1`, the composite z-score was -1.2.
For the compound `COc1ccc(O[C@H]2C=C[C@@H](c3ccccc3)O[C@@H]2COC(=O)CCC(C)=NOC[C@@H](O)[C@H]2O[C@@H]3OC(C)(C)O[C@@H]3[C@H]2O)cc1`, the composite z-score came to 0.615.
As to `CO[C@H]1COC(=O)CC=C[C@H](C)[C@@H](OC)COC(=O)[C@H](C)COC(=O)CC=C[C@@H]1C`, the composite z-score was determined as 1.36.
Same read-out and setting: as for `CCOC(=O)C1=NO[C@]2(C=C(Br)C3(OCCCO3)[C@H]3O[C@H]32)C1`, the figure is -0.203; as for `Cc1cc2c(nc1C)CCCCN2CC(C)ON=C1[C@H]2CCn3c(=O)n(-c4ccccc4)c(=O)n3[C@H]2[C@H](O)[C@@H]2O[C@H]12` (stereo not given in full), 0.302.
`COc1ccc(O[C@H]2C=C[C@@H](c3ccccc3)O[C@@H]2COC(=O)CCC(C)=NO[C@@H]2O[C@H](COC(C)=O)[C@@H](OC(C)=O)[C@H](OC(C)=O)[C@H]2OC(C)=O)cc1` showed a composite z-score of 0.609.
